ALR H2O2 inh: human ALR oxidase inhibition via reduced H2O2 | inhibition, % (no concentration beside the values) | actives 3.8% (n = 290,000) | P55789 | purified ALR, DTT oxidation, H2O2 HRP-luminol luminescence;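 active means mean replicate inhibition above about 79%, with every replicate also reaching it, limit read from the data; inconclusive means only one of the two criteria met; inactive means mean below limit and not every replicate reaching it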
Target sequence (P55789 whole entry, looked up): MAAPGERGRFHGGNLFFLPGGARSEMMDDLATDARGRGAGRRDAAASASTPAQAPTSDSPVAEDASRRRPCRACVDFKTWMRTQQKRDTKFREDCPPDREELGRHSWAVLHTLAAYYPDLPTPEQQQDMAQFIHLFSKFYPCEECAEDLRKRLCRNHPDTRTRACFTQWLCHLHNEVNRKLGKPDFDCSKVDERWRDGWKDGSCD
Cardio protect: modulators protecting cardiomyocytes from myocardial damage; actives 0.63% (n = 360,000); protection from H2O2 cell death, % at 20 µM; H9c2 cardiomyocytes, H2O2 injury protection, ATPLite, 2 h;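 active means compounds giving at least 50% protection of heart cells from peroxide-induced death in the single-dose screen, raw or plate-pattern-corrected value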;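 further: 0% = DMSO wells with peroxide and 100% = DMSO wells without peroxide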
PfGluPho inh: PfG6PD (Plasmodium falciparum) enzyme inhibition; PfGluPho enzyme, NADPH resazurin-diaphorase fluorescence; inhibition, % at 20 µM; actives 0.78% (n = 350,000);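 active means inhibition reaching at least a set limit at 20 µM in the primary screen, cut at about 59% in these data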;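 further: 0% = DMSO wells with substrate and 100% = DMSO wells lacking glucose-6-phosphate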
PHOSPHO1 block: blocks human PHOSPHO1 phosphatase activity. actives 1.1% (n = 290,000). recombinant PHOSPHO1, absorbance phosphatase assay. Q8TCT1. inhibition, % at 13.3 µM. AID 1565; in the data active means inhibition above about 60%
Target sequence (Q8TCT1 whole entry, looked up): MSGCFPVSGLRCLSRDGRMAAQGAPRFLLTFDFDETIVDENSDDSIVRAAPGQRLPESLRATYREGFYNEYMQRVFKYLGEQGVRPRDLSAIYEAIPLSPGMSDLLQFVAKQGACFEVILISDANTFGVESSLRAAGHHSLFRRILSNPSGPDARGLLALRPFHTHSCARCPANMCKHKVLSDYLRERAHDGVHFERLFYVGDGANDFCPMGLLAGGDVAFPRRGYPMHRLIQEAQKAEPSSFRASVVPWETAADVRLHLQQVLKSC
PfM18AAP inh: PfM18AAP enzyme inhibition; recombinant PfM18AAP, H-Glu-NHMec fluorogenic cleavage; inhibition, % at 7.35 µM; actives 1.2% (n = 290,000); AID 1822;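 active means inhibition above the campaign mean inhibition over all tested compounds plus 3 SD, cut at about 28% in these data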;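 further: 0% = plate median of test compound wells and 100% = 2 mM ZnCl2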
* = called active by the depositor; ? = inconclusive; . = not tested or not shown. In the library only some 5.6% were active in any assay of this set; here they are far more common.

SMILES | ALR H2O2 inh | Cardio protect | PfGluPho inh | PHOSPHO1 block | PfM18AAP inh
COc1ccccc1NC(=O)COc1ccc(Br)cc1CNCCCN1CCOCC1 | -2 | 6 | 10 | 70* | -5
O=c1[nH]c(/C=C\c2ccc(O)cc2)nc(O)c1[N+](=O)[O-] | 97* | 10 | -3 | 39 | 9
COCCOC(=O)N1CCCCC1c1cc(C(=O)NCc2ccc(Cl)c(Cl)c2)no1 (configuration not stated) | . | 0 | . | . | .
O=C(CCc1ccccc1)NNC(=S)NC(=O)c1ccccc1 | 98* | 21 | -1 | 53 | 28
C/C(=N\Nc1cccc([N+](=O)[O-])c1)c1cc2ccccc2o1 | -11 | -3 | -7 | 12 | -1
Brc1cc2c(cc1COc1ccc(-c3nn[nH]n3)cc1)OCO2 | 98* | -2 | -35 | -4 | -3
O=C(CSc1nnc(C2CCCCC2)n1Cc1ccccc1)NCc1ccco1 | 8 | -1 | 19 | 76* | -2
Cc1c(Cc2ccccc2)sc(NC(=O)C(C)(C)C)c1C(N)=O | -9 | 0 | 33 | -35 | 3
C[C@]12CC[C@H]3C(=CCc4cc(O)ccc43)[C@@H]1CCC2=O | 94* | 12 | 11 | 6 | 0
CCOc1cc(/C=C2\NC(=S)N(C)C2=O)ccc1OCc1ccc(C(=O)O)cc1 | 89* | 5 | -10 | 28 | 17
O=C(N/N=C/c1cccc([N+](=O)[O-])c1O)C(O)(c1ccccc1)c1ccccc1 | 6 | 63* | -23 | -1 | 13
Cc1cccc(C(=O)Nc2ccc(C(=O)Nc3ccc(O)cc3)cc2)c1 | -17 | 11 | 18 | 62* | 0
C[C@@H]1CN([C@H](C)CO)C(=O)CCCn2cc(nn2)CO[C@H]1CN(C)S(=O)(=O)c1ccccc1C#N | . | -6 | -15 | . | .
Cc1cc(C)c2c(=O)n3c(nc2c1)C(Cc1ccc(O)cc1)NC(=O)c1cccnc1-3 (configuration not stated) | . | 12 | 1 | . | .
CCC(C)NC(=O)CS(=O)Cc1nc(-c2cccc(OC)c2)oc1C (configuration not stated) | 99* | 6 | 13 | -7 | -1
CC(=O)/C(=N\Nc1ccccc1)Sc1nncn1C | 98* | 9 | 38 | 12 | 16
Cc1cc(C)nc(NS(=O)(=O)c2ccc(NC(=O)Nc3ccccc3)cc2)n1 | 2 | -2 | 37 | 28 | -12
c1ccc2c(c1)ccn2CCCN1CCCCC1 | . | 4 | 10 | . | .
CCOc1cc(N2CCOCC2)c(OCC)cc1NC(=O)c1ccccc1 | 25 | 1 | 3 | 40 | -4
COCCN(CCOC)S(=O)(=O)c1ccc(C(=O)Nc2sc3c(c2C(N)=O)CCCCC3)cc1 | 91* | -7 | 25 | -16 | -1
CCc1c(C)nc(SCC(=O)NNC(=O)Cc2ccc(OC)cc2)[nH]c1=O | 0 | -2 | -2 | 47 | 29*
CC(=O)Nc1ccc(S(=O)(=O)Nc2nc3ccccc3nc2Sc2nncn2C)cc1 | 99* | 17 | 23 | 54 | 1
C=C(C)Cn1c(N(CCO)Cc2ccccc2)nc2c1c(=O)[nH]c(=O)n2C | -4 | 9 | 7 | -2 | 2
Cc1ccc(-n2nnc(-c3nccs3)n2)cc1 | . | -21 | -3 | 26 | -3
COc1cccc(N2CCN(C(=O)CCSCc3ccccc3F)CC2)c1 | 97* | 4 | -5 | 4 | 2
SMILES | ALR H2O2 inh | Cardio protect | PfGluPho inh | PHOSPHO1 block | PfM18AAP inh
CCOC1=C2[C@H](c3ccc(CC)cc3)N(S(=O)(=O)c3ccc(C)cc3)C[C@H]2n2c(=O)n(-c3ccccc3)c(=O)n2C1 | . | -3 | . | . | .
Cc1ccc2nc(SCC(=O)Nc3cccnc3Cl)[nH]c2c1 | 88* | 8 | 35 | . | .
COc1ccccc1CN1CC(C(=O)N(C)CCc2nc3ccc(F)cc3[nH]2)CCC1=O (configuration not stated) | -7 | 1 | -3 | 64* | -1
O=C(CN1CCCc2ccccc21)NCCc1ccc(F)cc1 | 108* | -2 | 3 | 7 | 5
O=C(Nc1c(Br)cc2c(c1Br)Cc1ccccc1-2)C(Cl)Cl | . | -1 | 12 | . | .
CC(=O)Nc1ccc(C(=O)O)cc1 | . | 6 | -12 | . | .
COc1ccc(-c2nc(CSCC(=O)NCC3CCCO3)c(C)o2)cc1OC (configuration not stated) | 98* | 2 | 3 | 28 | 1
Nc1nnc(SCC(=O)Nc2ccc(S(=O)(=O)N3CCOCC3)cc2)s1 | 96* | -1 | 11 | 57 | -5
C#CCN(C[C@H]1[C@H](OC(=O)NC2CC2)[C@H](OC(=O)NC2CC2)C[C@@H](C(=O)OC)[C@H]1C(=O)OC)S(=O)(=O)c1ccc(C)cc1 | . | 7 | -12 | . | .
COc1cc(C(=S)N2CCOCC2)cc(OC)c1OC(=O)c1ccc(C)cc1 | -8 | -4 | -11 | 24 | 0
COC(=O)c1ccc(-c2sc3nc(N4CCOCC4)c4c(c3c2N)CC(C)(C)OC4)o1 | -4 | -9 | -8 | -14 | -1
Cc1ccc(N2CC(C(=O)Nc3ccc(N4CCOCC4)cc3)CC2=O)cc1C (configuration not stated) | -7 | -1 | -3 | 26 | -6
CCCCc1ccc(NC(=O)CN2C(=O)C3CCCCC3C2=O)cc1 (configuration not stated) | 4 | -9 | 5 | . | .
Cc1csc2c(SCC(=O)NNC(=O)C(Cl)Cl)ncnc12 | 13 | 5 | -14 | 29 | -3
Cc1ccc(/C=C/c2ccc(N(C)C)cc2)[n+](C)c1 | 99* | -19 | 11 | 20 | 7
COc1cc2c(cc1CN1CCN(C(=O)c3cc(OC)c(OC)c(OC)c3)CC1)OCO2 | -14 | 0 | -11 | 19 | -2
CC(=O)c1cc2cc(O)ccc2o1 | . | 44 | 8 | 89* | 4
CCOC(=O)N1CCC(n2c(SCC(=O)N3CCC(C)CC3)nc3ccccc3c2=O)CC1 | -59 | 67* | -4 | -3 | -7
CN1CCN(/N=C/c2nc(-c3ccccc3Cl)n3ccccc23)CC1 | 98* | 9 | -1 | 0 | 3
COc1ccc(NC(=O)CS(=O)CC(=O)Nc2ccc(OC)c(OC)c2)cc1 (configuration not stated) | 87* | 5 | 8 | 5 | -4
Nc1ccc(-c2ccc(N)c(C(=O)O)c2)cc1C(=O)O | 83* | -1 | 6 | 25 | 16
O=S(=O)(c1ccccc1)N1CCCc2ccccc21 | -10 | . | . | . | -10
CC(C)(O)CN(CCCNC(=S)Nc1ccccc1)C(=S)Nc1ccccc1 | . | 4 | 18 | . | .
CCOC(=O)c1c(CN2CCN(CCO)CC2)n(-c2ccccc2)c2cc(Br)c(O)cc12 | 68 | -3 | 16 | 29 | 6
O=C(NCCc1ccccc1)/C(=C\c1ccccc1)NC(=O)c1ccco1 | 2 | 2 | -5 | 8 | 2
COc1cc(O)c(C(CCN2CCCC2)c2ccc(N(C)C)cc2)c(OC)c1 (configuration not stated) | . | 5 | 12 | -9 | .
CCOc1ccc(S(=O)(=O)Nc2ccc(C(=O)NCc3ccncc3)cc2)cc1 | 2 | 2 | -16 | . | .
Cc1c(Cl)cccc1-c1ccc(/C=N/n2cnnc2)o1 | -1 | 12 | 14 | -5 | 23
CCOC(=O)c1c(-c2ccc(-c3ccccc3)cc2)csc1NC(=O)C1C2CCC(O2)C1C(=O)O (configuration not stated) | 96* | -1 | 5 | -19 | -4
COc1ccc2cc3cc(C(=O)Nc4cc(OC)c(OC)c(OC)c4)oc3nc2c1 | -12 | 58* | 2 | 16 | 18
